# In PubChem BioAssay AID1529 (NMMLSC, 2009):
# Out of some 290,000 compounds screened, about 4,200 (1.4%) were called active. The sample holds actives, similar compounds and a random draw of the others, so the mix is not that of the screen. Values without a mark were called inactive.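 Rule for the calls: active = binding response more than 3 SD above or below the average of its plate-row segment, actives on both sides; inconclusive = wells at one plate position flagged as instrument error; inactive = the rest.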
# Target: Mitogen-activated protein kinase kinase kinase 3 (Homo sapiens) (UniProt Q99759)
# Sequence (Q99759 whole entry, looked up): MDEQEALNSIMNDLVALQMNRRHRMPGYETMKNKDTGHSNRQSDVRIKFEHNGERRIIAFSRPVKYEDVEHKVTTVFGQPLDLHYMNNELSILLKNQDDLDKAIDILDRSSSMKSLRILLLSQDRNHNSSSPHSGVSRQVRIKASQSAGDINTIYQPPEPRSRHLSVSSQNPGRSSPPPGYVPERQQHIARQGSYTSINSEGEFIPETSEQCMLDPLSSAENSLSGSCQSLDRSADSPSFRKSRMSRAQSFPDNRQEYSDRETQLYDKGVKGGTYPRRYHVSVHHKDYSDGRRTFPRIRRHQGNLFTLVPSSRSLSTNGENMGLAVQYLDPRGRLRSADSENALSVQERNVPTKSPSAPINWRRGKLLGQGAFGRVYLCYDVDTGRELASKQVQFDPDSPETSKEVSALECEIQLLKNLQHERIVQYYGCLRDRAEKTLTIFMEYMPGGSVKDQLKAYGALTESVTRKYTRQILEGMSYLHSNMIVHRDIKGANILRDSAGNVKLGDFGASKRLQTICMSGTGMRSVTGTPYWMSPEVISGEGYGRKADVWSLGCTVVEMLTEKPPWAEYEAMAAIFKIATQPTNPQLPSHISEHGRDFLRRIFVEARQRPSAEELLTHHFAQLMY
# Experiment: compounds raising or lowering MEK5 association with MEKK3 PB1 – biochemical, wildtype MEKK3, multiplex bead flow cytometry, Alexa488-MEK5, primary screen (AID 1529);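 note: Alexa488 bead fluorescence after subtracting the streptavidin-only scavenger bead signal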
# Settings: bead-based flow cytometry, Alexa488-MEK5 binding to MEKK3; at 10 µM; actives lie on both sides; 0 = blocked by unlabeled MEK5, 100 = vehicle
row,Compound,binding response (% of control)
1,CC1CCN(C2=NC(=O)/C(=C/c3ccc(O)cc3)S2)CC1,100%
2,CCOc1cc(C2C(C(=O)OC)=CN(C3CCCC3)C=C2C(=O)OC)cc(Br)c1O,80% [inhibitor] (active)
3,CC1=CC(=C(C#N)c2nc3ccccc3s2)C=C(C)N1c1ccc(F)cc1F,104%
4,Cc1ccc(N(CCC(=O)O)S(=O)(=O)c2cccc(C(F)(F)F)c2)cc1,3% [inhibitor] (active)
5,CC(C)Oc1ccc(CCC(=O)NNC(=S)NCc2ccccc2)cc1,95%
6,COC(=O)[C@@H]1CC(O)CN1C(=O)C12CC3CC(CC(C3)C1)C2 (stereo partly specified),96%
7,OCC[C@H]1C[C@H](O)[C@@H](O)[C@]2(CCCCO2)O1,100%
8,COCCNc1ccc(-c2n[nH]c(=O)c3ccccc23)cc1[N+](=O)[O-],103%
9,CC(C)CC(=O)NC(=S)Nc1ccc(F)cc1F,117%
10,COc1ccccc1N(CC(=O)N/N=C(\C)c1ccccc1O)S(=O)(=O)c1ccc(C)cc1,102%
11,Cc1[nH]c(=O)c(C(=O)/C=C/c2ccccc2)c2c1CCCC2,107%
12,COc1cc2c(cc1OC)C(C(=O)Nc1cc(C)c(OC)c(C)c1)CC(=O)N2 (stereo unspecified),109%
13,CCC(C)(C)NC(=O)C1c2ccccc2Oc2ccccc21,99%
14,CCCc1nc2c(c(=O)c3ccccc3n2C)c(=O)n1-c1cc(C)cc(C)c1,101%
15,Cc1cccc(NC(=O)c2cc([N+](=O)[O-])ccc2N2CCN(C)CC2)c1,105%
16,O=C(CN(c1cc(C(F)(F)F)ccc1Cl)S(=O)(=O)c1ccccc1)NCc1cccnc1,101%
17,COC(C[C@H](O)CC(=O)[C@@H](C)OCc1ccccc1)OC,101%
18,Cc1nn(-c2ccccc2)c(NC(=O)c2cccs2)c(-c2ccc(Cl)cc2)c1=O,162% (active)
19,COc1ccc(CCNc2nc3ccc(C)cc3n3cnnc23)cc1OC,102%
20,Cc1cnc(NC(=O)Cn2cnc3c2c(=O)n(C)c(=O)n3C)s1,136% (active)
21,O=C1CC(N2CCN(c3ccc(F)cc3)CC2)C(=O)N1c1ccccc1 (stereo unspecified),100%
22,COc1cc(C)nc(N2CCCC(C(=O)NCC(C)C)C2)n1 (stereo unspecified),130% (active)
23,CCN(CC)CCCNC(=O)c1cn(C)c2ccc(S(=O)(=O)N(C)C3CCCCC3)cc2c1=O,100%

row,Compound,binding response (% of control)
1,O=C(O)C(c1ccccc1)N1C(=O)/C(=C\c2ccc(-c3cccc(Cl)c3)o2)SC1=S (stereo unspecified),96%
2,C=CCOc1cccc(C2NC(=O)c3ccccc3O2)c1 (stereo unspecified),91%
3,O=C(O)c1cc(S(=O)(=O)N(Cc2ccccc2)c2cccc(C(F)(F)F)c2)ccc1Cl,106%
4,CC(C)c1ccc(C(=O)NCCCc2ccccc2)cc1,2% [inhibitor] (active)
5,COCCc1nn2c(=O)cc(COC(=O)c3cc(OC)c(OC)c(OC)c3)nc2s1,95%
6,CCc1nc2nc(C)c(NS(=O)(=O)c3ccc4c(c3)CCCC4)c(=O)n2[nH]1,101%
7,COc1cccc(/C(C)=N/Nc2ncc(Cl)cc2Cl)c1,135% (active)
8,Cc1ccc(CC2C(=O)N(c3ccc(F)cc3)C(=O)C2C)cc1 (stereo unspecified),99%
9,C/C(CC(=O)NC(C)(C)C)=N\NC(=O)c1ccco1,140% (active)
10,COCc1cc(C)nc2sc(C(=O)NC3CCCCC3)c(N)c12,101%
11,O=C(Cn1cnc([N+](=O)[O-])n1)NCCc1ccccc1,102%
12,O=S(=O)(c1ccccc1)N(Cc1cccc(F)c1)c1ccccc1,99%
13,CCc1ccc(NC(=O)COC(=O)c2cccs2)cc1,101%
14,CSCC[C@H](NC(=O)CCCn1nnc2ccccc2c1=O)C(=O)O,137% (active)
15,CC1(c2nnc(-c3ccncc3)o2)CC(c2cccnc2)=NO1 (stereo unspecified),101%
16,COc1ccc(Cl)cc1NC(=O)CCS(=O)(=O)c1cc2c(cc1C)NC(=O)CO2,104%
17,Cc1c(C(=O)N2CCCC2)c(S(=O)(=O)NCC(C)c2ccccc2)c(C)n1C (stereo unspecified),101%
18,C[C@H]1CC[C@]2(O[C@@H](CCO)C[C@@H](O)[C@@H]2O)O1,96%
19,COc1cc(C2C3=C(CCCC3=O)OC3=C2C(=O)CCC3)ccc1OCC(=O)Nc1ccccc1,100%
20,O=C(Cc1cccc2ccccc12)Nc1ccc2oc(-c3ccccc3)nc2c1,129% (active)
21,COCCCNC(=S)N(CCN(C)C)Cc1cc2cc3c(cc2[nH]c1=O)OCCO3,101%
22,CC(CN1CCOCC1)OC(=O)c1ccc(C(C)(C)C)cc1 (stereo unspecified),106%
23,O=C(N/N=C/c1ccc(OCc2ccccc2)cc1)c1ccc(O)cc1,119%
